Experimental data reported in PubChem BioAssay (NCI).
Compounds without any hit were thinned out: in the full panel of roughly 83,000, 20% have a hit.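 Cells were grown in 96-well plates and exposed to the test compound at a single concentration for 48 hours; results are reported as percent growth, with values below 10 considered active.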 Values without a mark were called inactive. Active and inactive are the calls of the source.

Experiments:
Assay in all cases: NCI-60 one-dose screen, 48 h (100 = growth as untreated, 0 = no growth, -100 = all killed)
Details in all cases: 10 µM unless noted
NCI-H23 lung = system: NCI-H23 lung
NCI-H226 lung = system: NCI-H226 lung
NCI-H322M lung = system: NCI-H322M lung
NCI-H460 lung = system: NCI-H460 lung
HOP-92 NSCLC = system: HOP-92 NSCLC
NCI-H522 lung = system: NCI-H522 lung
A549/ATCC NSCLC = system: A549/ATCC NSCLC
786-0 renal = system: 786-0 renal
COLO 205 colon = system: COLO 205 colon
DU-145 prostate = system: DU-145 prostate
K-562 leukemia = system: K-562 leukemia
MALME-3M melanoma = system: MALME-3M melanoma
MDA-MB-231 breast = system: MDA-MB-231 breast
RXF 393 renal = system: RXF 393 renal
SF-268 CNS = system: SF-268 CNS
SF-295 CNS = system: SF-295 CNS
SF-539 CNS = system: SF-539 CNS
UACC-257 melanoma = system: UACC-257 melanoma
M14 melanoma = system: M14 melanoma
HOP-62 NSCLC = system: HOP-62 NSCLC

| SMILES | growth (NCI-H23 lung) | growth (NCI-H226 lung) [%] | growth (NCI-H322M lung) | growth (NCI-H460 lung) | growth (HOP-92 NSCLC) | growth (NCI-H522 lung) | growth (A549/ATCC NSCLC) | growth (786-0 renal) | growth (COLO 205 colon) | growth (DU-145 prostate) | growth (K-562 leukemia) | growth (MALME-3M melanoma) | growth (MDA-MB-231 breast) | growth (RXF 393 renal) | growth (SF-268 CNS) | growth (SF-295 CNS) | growth (SF-539 CNS) | growth (UACC-257 melanoma) | growth (M14 melanoma) | growth (HOP-62 NSCLC) |
| --- | --- | --- | --- | --- | --- | --- | --- | --- | --- | --- | --- | --- | --- | --- | --- | --- | --- | --- | --- | --- |
| C1=C(N2CCCC2)CCC1 | 100% | 109 | 109% | 93.2% | 65.8% | 94.6% | 99% | 105% | 124% | 108% | 120% | 100% | 98.8% | 93.1% | 107% | 104% | 87.4% | 89.8% | 96.2% | – |
| O=Nc1c(-c2c(O)[nH]c3ncccc23)[nH]c2ccccc12 | 69.7% | 78.6 | 30.7% | 52.2% | 54% | 47.6% | 46.6% | 43.3% | 108% | 62.2% | 53.3% | 91% | 78.6% | 29.4% | 66.2% | 94.9% | 50.3% | 92.6% | 56.4% | – |
| O=[N+]([O-])c1ccc(S(=O)(=O)N2CCN(C3=NS(=O)(=O)c4ccccc4N3c3ccccc3)CC2)cc1 | 87.2% | 104 | 99.6% | 115% | -0.794% (active) | 94.5% | 96.3% | 96.7% | 117% | 117% | 84.9% | 106% | 99.2% | 91.7% | 101% | 91.2% | 103% | 101% | 113% | – |
| CC(C)(C)n1cc(-c2ccnc(NCCCNS(=O)(=O)c3ccc(F)cc3)c2)c(-c2cccc(F)c2)n1 | 67.5% | 60.1 | 91.3% | 36.1% | 67.5% | 57.2% | 43.5% | 66.7% | 32.6% | 77.7% | 18.1% | 85.4% | 75.6% | 68% | 74.3% | 74% | 68.7% | 89.2% | 53.8% | – |
| Brc1ccc2[nH]cc(-c3nonc3-c3c[nH]c4ccccc34)c2c1 | 45.2% | – | 30.9% | 12.2% | 32.1% | 13.6% | 35.9% | 67.3% | 36.3% | 44.6% | 10.4% | 56.8% | 11.6% | 77.6% | 44.9% | 33.3% | 59.9% | 56.9% | 24.7% | 43.4% |
| Cc1noc(C)c1C(=O)OCc1coc2ccccc2c1=O | 71.3% | – | 96.2% | 83.8% | 27.4% | -15.4% (active) | 89.5% | 55.4% | 66.6% | 27.8% | 36.5% | 51.4% | 61.2% | 76.5% | 79.8% | 104% | 68.5% | 72.2% | 69.1% | 87.5% |
| Cc1cc(N)c2cc(NC(=O)/C=C\c3ccccc3Cl)ccc2n1 | -85.4% (active) | – | -83.3% (active) | -78.3% (active) | -69.5% (active) | -70.7% (active) | -43.5% (active) | -81.3% (active) | -65.9% (active) | -92.8% (active) | -31.9% (active) | -76.2% (active) | -87.1% (active) | -78.2% (active) | -76.6% (active) | -80.4% (active) | -91.3% (active) | -49.2% (active) | -70.9% (active) | -71.5% (active) |
| COc1ccc(C(c2cc(OC)c(OC)c(OC)c2)N2CCN(c3ccccc3)CC2)cc1 (centres undefined) | 84.4% | – | 83.7% | 96.9% | 86.7% | 56.5% | 85.7% | 101% | 92.7% | 113% | 41.6% | 99.7% | 92.3% | 96.2% | 95.8% | 92.3% | 94.4% | 81.3% | 76.3% | 88.9% |
| CC[C@]12C=CCN3CC[C@@]4(c5cc(NC(=O)CCC(=O)OCc6cn(Cc7ccc(F)cc7)nn6)c(OC)cc5N(C)[C@H]4[C@@](O)(C(=O)OC)[C@@H]1OC(C)=O)[C@@H]32 | 97.2% | – | 94.3% | 106% | 92.5% | 98.5% | 96.5% | 96.4% | 107% | 104% | 99.8% | 99.5% | 98.9% | 103% | 95.7% | 103% | 96.9% | 102% | 103% | 100% |
| CS(=O)(=O)C1=CN(CCO)C(=O)N2CCCN=C12 | 95.7% | – | 93.1% | 102% | 101% | 94.8% | 98.7% | 99.5% | 97.8% | 105% | 118% | 96.2% | 98.6% | 106% | 97.2% | 105% | 102% | 105% | 98.9% | 92.4% |
| O=C1C(Cl)=C(Nc2ccc(O)cc2)C(=O)N1Cc1ccc(Cl)cc1 | 85.2% | – | 77% | 78.9% | 69.7% | 51.9% | 71.6% | 70.6% | 35.8% | 90.2% | 11.9% | 76.2% | 74.1% | 64.3% | 57.5% | 97.4% | 65% | 70% | 24.2% | 84.2% |
| CCSc1nc(NC)c2cc(-c3ccc(C(F)(F)F)cc3)ccc2n1 | 94.3% | – | 97.8% | 103% | 97.6% | 93.7% | 100% | 102% | 107% | 105% | 105% | 96.9% | 90.3% | 90.5% | 103% | 102% | 103% | 106% | 96.5% | 101% |
| Cc1nnc(-n2c(O)cc(=O)n(-c3ccccc3)c2=S)nc1/C=C/c1ccc(N(C)C)cc1 | 60.9% | – | 50.5% | 62.4% | 43.7% | 19.2% | 51.2% | 49.5% | 39.7% | 73.7% | 30.1% | 63.3% | 45.6% | 83.3% | 78.4% | 62% | 66% | 35.3% | 49.8% | 39.2% |
| COC(=O)c1cc(-c2ccc(S(C)(=O)=O)cc2)[nH]c1N/N=C/c1c(Cl)cccc1Cl | 29.6% | – | 15.4% | 3.65% (active) | 18.9% | -15.1% (active) | 25.2% | 5.08% (active) | -19.3% (active) | 4.36% (active) | -1.67% (active) | 4.13% (active) | 50.9% | -2.32% (active) | 37.1% | -28.2% (active) | -19.8% (active) | 60.3% | -8.67% (active) | 3.22% (active) |
| CCN1CC(=O)N(/N=C2\C(=O)Nc3ccccc32)C1=S | 91.4% | 69.6 | 88.6% | 88.3% | 87.8% | 85.4% | 98.9% | 103% | 101% | 112% | 106% | 91% | 88.5% | 76.5% | 103% | 96.6% | 94.1% | 103% | 86% | – |
| Fc1cc(F)cc(C(c2c[nH]c3ccccc23)c2c[nH]c3ccccc23)c1 | 89.4% | – | 86.1% | 97.8% | 89.4% | 75% | 82% | 98% | 97.8% | 105% | 118% | 130% | 86.6% | 115% | 97.6% | 78.6% | 106% | 99.8% | 98% | 91.1% |
